The AC50 is the midpoint of the concentration-response curve, whichever way the signal moves.

Assay [1] in a line: ATG_CRE_CIS: Attagene CIS-FACTORIAL HepG2 Assay for human cAMP Responsive Element (CRE) binding protein 3 (AID 2282926). The note with it: HepG2 CRE cis-reporter, Attagene multiplexed mRNA; actives raise or lower the signal. In short, it runs like this: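 Multiplexed transcription-unit reporters transfected into HepG2; 24 h dosing; RT-PCR/capillary electrophoresis fluorescence read-out; bidirectional fit vs DMSO.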

Assay [2] has as its target CCAAT/enhancer-binding protein beta (Homo sapiens) (UniProt P17676). In words: ATG_C_EBP_CIS: Attagene CIS-FACTORIAL HepG2 Assay for human CCAAT/Enhancer Binding Protein (C/EBP) beta (AID 2282927). The settings on record: HepG2 Attagene cis-factorial transcription factor reporter; actives raise or lower the signal. In short, it runs like this:
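Transiently transfected HepG2 (MRTU library, endogenous TF-driven promoters); 24 h dosing; total RNA → oligo(dT) RT → PCR → 6-FAM primer extension → HpaI digest → CE; fit bidirectionally vs DMSO.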

The nature of assay [3]: ATG_CMV_CIS: Attagene CIS-FACTORIAL HepG2 Assay for human CMV (Internal Marker) (AID 2282928).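 Note: endpoint acts as a background internal control marker rather than a target.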 The settings on record: HepG2 CMV promoter reporter, transcription factor profiling; actives raise or lower the signal. The method in brief:
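Cell system: HepG2, transiently transfected multiple reporter units under cis promoters. Exposure: 24 h. Detection: RT-PCR, FAM labeling, HpaI digestion, capillary electrophoresis. Analysis: bidirectional, DMSO baseline.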

A short description of assay [4]: ATG_DR4_LXR_CIS: Attagene CIS-FACTORIAL HepG2 Assay for human Liver X Receptor (LXR), DR4 submotif (AID 2282929). The note with it: HepG2 Attagene DR4 cis-reporter, mRNA transcription; actives raise or lower the signal. In short, it runs like this: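 Endogenous factor activity at a DR4 cis-element is read as reporter mRNA in transiently transfected HepG2 cells. Exposure lasts 24 h; transcripts are amplified, fluorescently labelled and sized by capillary electrophoresis, with DMSO as baseline.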

The target of assay [5] is Aryl hydrocarbon receptor (Homo sapiens) (UniProt P35869). In words: ATG_Ahr_CIS: Attagene CIS-FACTORIAL HepG2 Assay for human Aryl Hydrocarbon Receptor (Ahr) (AID 2282930). The note with it: HepG2 AhR cis-factorial reporter transcription; actives raise or lower the signal. In short, it runs like this:
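Read-out: reporter mRNA quantified by RT-PCR with fluorescent primer extension and capillary electrophoresis. Human HepG2 liver cells carried transfected cis-promoter reporter units and were exposed to chemical for 24 h; gain or loss fitted relative to DMSO.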

A short description of assay [6]: ATG_AP_1_CIS: Attagene CIS-FACTORIAL HepG2 Assay for human Activator Protein 1 (AP-1) (AID 2282931). The settings on record: HepG2 Attagene cis-factorial AP-1 reporter mRNA; actives raise or lower the signal. The method in brief:
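Fluorescence of labelled PCR fragments separated by capillary electrophoresis gives reporter mRNA levels. HepG2 with transfected cis-regulated reporter units, 24 h exposure; DMSO serves as baseline for bidirectional curve fits.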

A short description of assay [7]: ATG_AP_2_CIS: Attagene CIS-FACTORIAL HepG2 Assay for human Activator Protein 2 (AP-2) (AID 2282932). The settings on record: HepG2 AP-2 cis-reporter, Attagene transcription factor profiling; actives raise or lower the signal. The method in brief: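 Multiplexed mRNA reporter assay in HepG2: cis-regulated units report endogenous factor activity after 24 h treatment. Fluorescence from capillary electrophoresis of RT-PCR products gives the signal, with DMSO as baseline.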

Assay [8] can be described thus: ATG_BRE_CIS: Attagene CIS-FACTORIAL HepG2 Assay for human Bone Morphogenetic Protein (BMP) Response Element (BRE) (AID 2282933). The note with it: HepG2 BMP response element reporter, Attagene transcription factor profiling; actives raise or lower the signal. The method in brief: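 Endogenous transcription factor activity read in transiently transfected HepG2 cells after 24 h chemical exposure. Bidirectional curve fitting against DMSO; readout is reporter transcript level by RT-PCR with capillary electrophoresis of labelled products.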

Assay [9] concerns the target Retinoic acid receptor alpha (Homo sapiens) (UniProt P10276). In words: ATG_DR5_RAR_CIS: Attagene CIS-FACTORIAL HepG2 Assay for human Retinoic Acid Receptor Alpha (RARE), DR5 submotif (AID 2282934). The note with it: HepG2 Attagene cis-factorial RARE DR5 reporter, mRNA; actives raise or lower the signal. In short, it runs like this: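 Read-out: DR5-driven reporter transcript measured by RT-PCR, 6-FAM primer extension, HpaI digest and capillary electrophoresis. Human HepG2 liver cells carry transiently transfected cis-element reporter constructs; dosing lasts 24 h. Gain or loss of signal fitted against DMSO baseline.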

Assay [10] concerns the target Transcription factor E2F1 (Homo sapiens) (UniProt Q01094). In words: ATG_E2F_CIS: Attagene CIS-FACTORIAL HepG2 Assay for human E2F Transcription Factor 1 (AID 2282935). The note with it: HepG2 Attagene cis-reporter, E2F reporter RNA transcripts; actives raise or lower the signal. In short, it runs like this:
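Measures reporter transcript levels via RT-PCR with capillary electrophoresis detection in HepG2 cells harboring cis-regulated reporter units; 24 h post-dose; bidirectional curve fitting with DMSO as baseline.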

A short description of assay [11]: ATG_E_Box_CIS: Attagene CIS-FACTORIAL HepG2 Assay for human Enhancer Box (E-box) (AID 2282936). The note with it: HepG2 E-box cis-reporter transcription, actives raise or lower the signal. In short, it runs like this: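 First, HepG2 cells receive multiple cis-regulated reporter constructs by transient transfection. Next, chemicals are applied for 24 h. Finally, reporter mRNA is quantified via RT-PCR and capillary electrophoresis, with DMSO as baseline.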

Assay [12] in a line: ATG_M_61_CIS: Attagene CIS-FACTORIAL HepG2 Assay for M61 Transcription Factor (Internal Marker) (AID 2282937). The settings on record: HepG2 Attagene CIS-FACTORIAL M61 internal marker reporter; actives raise or lower the signal. The method in brief:
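This endpoint serves as an internal background control within a multiplexed HepG2 cis-reporter panel. Cells are exposed for 24 h; reporter mRNA is amplified, fluorescently labelled and sized by capillary electrophoresis, with DMSO as negative control.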

The nature of assay [13]: ATG_EGR_CIS: Attagene CIS-FACTORIAL HepG2 Assay for human Early Growth Response 1 (EGR1) (AID 2282938). The note with it: HepG2 Attagene CIS-FACTORIAL EGR reporter mRNA; actives raise or lower the signal. The method in brief: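 HepG2, transient MRTU transfection (cis promoters), 24 h compound. RNA → RT (oligo-dT) → PCR → 6-FAM labelling → HpaI cut → CE fluorescence. Bidirectional fit, DMSO baseline.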

Assay [14] can be described thus: ATG_M_19_CIS: Attagene CIS-FACTORIAL HepG2 Assay for M19 Transcription Factor (Internal Marker) (AID 2282939). The note with it: HepG2 Attagene CIS-FACTORIAL M19 internal marker reporter; actives raise or lower the signal. In short, it runs like this:
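Internal marker readout, fitted in both directions against DMSO, from HepG2 cells carrying transfected cis-element reporter constructs; RT-PCR and capillary electrophoresis of reporter mRNA after 24 h exposure.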

Assay [15] is described as follows: ATG_ERE_CIS: Attagene CIS-FACTORIAL HepG2 Assay for Estrogen Response Element (ERE) (AID 2282940). The note with it: HepG2 ERE cis-reporter, Attagene RNA transcript; actives raise or lower the signal. The method in brief:
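After 24 h compound treatment, RNA from transfected HepG2 cells was reverse-transcribed, reporter cDNA PCR-amplified, FAM-labelled, HpaI-cut and resolved by capillary electrophoresis. ERE-driven cis reporter transcripts reflect endogenous factors; gain or loss scored against DMSO.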

Assay [16] in a line: ATG_Ets_CIS: Attagene CIS-FACTORIAL HepG2 Assay for human Erythroblast Transformation Specific (ETS) (AID 2282941). The settings on record: HepG2 ETS cis-reporter transcription, actives raise or lower the signal. In short, it runs like this:
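After transient cis-reporter transfection, HepG2 cells receive test chemical for 24 h. Reporter mRNA levels, measured by RT-PCR and capillary electrophoresis fluorescence, are analysed bidirectionally relative to the DMSO baseline.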

Assay [17] addresses Hepatocyte nuclear factor 3-beta (Homo sapiens) (UniProt Q9Y261). The assay can be described thus: ATG_FoxA2_CIS: Attagene CIS-FACTORIAL HepG2 Assay for human Forkhead box A2 (FOXA2) (AID 2282942). The settings on record: HepG2 cis-reporter transcription factor activity, 24 h; actives raise or lower the signal. The method in brief:
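Cells: HepG2, transient multiplex reporter transfection. Exposure 24 h. Detection: reporter-specific RT-PCR, fluorescent labelling, restriction digest, capillary electrophoresis. Analysis: bidirectional curve fit, DMSO as negative control.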

Assay [18] can be described thus: ATG_FoxO_CIS: Attagene CIS-FACTORIAL HepG2 Assay for human Forkhead box O (FoxO) (AID 2282943). The note with it: HepG2 Attagene cis-reporter, FoxO element, mRNA; actives raise or lower the signal. In short, it runs like this:
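Read-out: fluorescence of 6-FAM-labelled reporter cDNA fragments resolved by capillary electrophoresis. Transiently transfected HepG2 cells were dosed for 24 h; activity fitted in both directions relative to DMSO controls.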

Assay [19] is described as follows: ATG_GATA_CIS: Attagene CIS-FACTORIAL HepG2 Assay for human GATA Binding Protein (AID 2282944). The note with it: HepG2 GATA cis-element reporter, Attagene multiplex mRNA; actives raise or lower the signal. In short, it runs like this: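 Reporter transcripts from a GATA cis-regulated unit, among multiplexed reporters in transfected HepG2 cells, were measured by RT-PCR with capillary electrophoresis after 24 h dosing. Induction or loss scored relative to DMSO.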

Assay [20] in a line: ATG_GLI_CIS: Attagene CIS-FACTORIAL HepG2 Assay for human Zinc Finger Protein GLI1 (AID 2282945). The settings on record: HepG2, Attagene cis-factorial reporter mRNA, GLI element; actives raise or lower the signal. In short, it runs like this: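 Transiently transfected HepG2 cells report endogenous transcription factor activity via cis-element-driven reporter units. After 24 h compound exposure, reporter mRNA was measured by RT-PCR with capillary electrophoresis; bidirectional fitting against DMSO baseline.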

Calls of active or inactive are those of the source. Rule for the calls: active = hit-call score of the fitted dose curve at least 0.9, where 1 is the maximum; inactive = score below 0.9.

CCAAT/enhancer-binding protein beta (Homo sapiens), sequence (P17676 whole entry, looked up): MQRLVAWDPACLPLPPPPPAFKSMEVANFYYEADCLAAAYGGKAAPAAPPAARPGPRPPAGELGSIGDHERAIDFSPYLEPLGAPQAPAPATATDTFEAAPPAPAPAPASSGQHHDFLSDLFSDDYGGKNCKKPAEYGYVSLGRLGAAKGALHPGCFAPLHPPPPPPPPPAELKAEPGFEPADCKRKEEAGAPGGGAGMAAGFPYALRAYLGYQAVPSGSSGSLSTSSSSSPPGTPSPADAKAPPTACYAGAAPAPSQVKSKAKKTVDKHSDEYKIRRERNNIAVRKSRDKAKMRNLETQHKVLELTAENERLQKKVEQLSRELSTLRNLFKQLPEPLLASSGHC
Aryl hydrocarbon receptor (Homo sapiens), sequence (P35869 whole entry, looked up): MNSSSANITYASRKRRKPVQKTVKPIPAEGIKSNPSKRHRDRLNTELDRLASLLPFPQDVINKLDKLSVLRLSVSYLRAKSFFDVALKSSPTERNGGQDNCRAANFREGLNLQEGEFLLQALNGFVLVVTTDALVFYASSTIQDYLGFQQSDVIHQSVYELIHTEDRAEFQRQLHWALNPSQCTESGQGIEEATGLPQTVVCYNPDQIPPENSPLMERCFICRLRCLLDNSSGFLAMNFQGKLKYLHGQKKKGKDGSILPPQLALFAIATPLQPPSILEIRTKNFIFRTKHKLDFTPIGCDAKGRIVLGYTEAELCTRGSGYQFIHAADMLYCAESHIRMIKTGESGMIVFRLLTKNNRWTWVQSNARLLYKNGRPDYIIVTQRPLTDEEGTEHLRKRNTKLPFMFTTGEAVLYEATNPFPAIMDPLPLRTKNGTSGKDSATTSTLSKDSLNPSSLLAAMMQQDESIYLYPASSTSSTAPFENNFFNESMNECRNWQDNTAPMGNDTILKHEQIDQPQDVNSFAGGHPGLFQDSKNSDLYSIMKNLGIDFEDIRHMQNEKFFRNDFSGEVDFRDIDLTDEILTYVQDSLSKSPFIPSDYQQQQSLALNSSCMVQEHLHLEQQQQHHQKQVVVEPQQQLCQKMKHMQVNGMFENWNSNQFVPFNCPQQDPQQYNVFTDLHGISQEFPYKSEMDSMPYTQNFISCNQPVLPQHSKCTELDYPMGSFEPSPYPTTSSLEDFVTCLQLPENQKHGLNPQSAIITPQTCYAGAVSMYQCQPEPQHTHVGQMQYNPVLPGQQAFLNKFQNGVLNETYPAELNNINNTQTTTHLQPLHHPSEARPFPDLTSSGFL
Retinoic acid receptor alpha (Homo sapiens), sequence (P10276 whole entry, looked up): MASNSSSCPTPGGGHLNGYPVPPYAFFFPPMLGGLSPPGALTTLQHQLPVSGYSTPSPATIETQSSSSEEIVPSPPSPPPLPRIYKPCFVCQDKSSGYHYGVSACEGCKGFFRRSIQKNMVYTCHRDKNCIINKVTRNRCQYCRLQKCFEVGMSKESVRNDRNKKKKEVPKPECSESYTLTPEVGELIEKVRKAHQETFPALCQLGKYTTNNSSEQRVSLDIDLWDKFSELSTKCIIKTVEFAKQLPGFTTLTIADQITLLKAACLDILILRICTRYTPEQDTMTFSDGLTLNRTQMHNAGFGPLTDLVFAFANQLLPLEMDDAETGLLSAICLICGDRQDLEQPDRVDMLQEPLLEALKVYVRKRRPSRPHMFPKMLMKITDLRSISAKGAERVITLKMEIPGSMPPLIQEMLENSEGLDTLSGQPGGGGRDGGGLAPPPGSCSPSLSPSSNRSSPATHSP
Transcription factor E2F1 (Homo sapiens), sequence (Q01094 whole entry, looked up): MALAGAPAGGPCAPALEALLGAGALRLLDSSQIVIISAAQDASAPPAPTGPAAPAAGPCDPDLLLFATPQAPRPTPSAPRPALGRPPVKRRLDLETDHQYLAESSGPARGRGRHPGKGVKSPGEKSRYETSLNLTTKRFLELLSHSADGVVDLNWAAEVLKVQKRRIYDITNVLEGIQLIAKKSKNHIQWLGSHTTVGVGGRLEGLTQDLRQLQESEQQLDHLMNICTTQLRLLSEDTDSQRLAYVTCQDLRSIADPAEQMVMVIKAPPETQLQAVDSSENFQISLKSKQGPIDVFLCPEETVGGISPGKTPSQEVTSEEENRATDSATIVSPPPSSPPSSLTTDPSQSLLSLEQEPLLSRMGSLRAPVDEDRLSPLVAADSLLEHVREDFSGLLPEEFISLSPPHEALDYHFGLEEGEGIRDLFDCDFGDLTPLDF
Hepatocyte nuclear factor 3-beta (Homo sapiens), sequence (Q9Y261 whole entry, looked up): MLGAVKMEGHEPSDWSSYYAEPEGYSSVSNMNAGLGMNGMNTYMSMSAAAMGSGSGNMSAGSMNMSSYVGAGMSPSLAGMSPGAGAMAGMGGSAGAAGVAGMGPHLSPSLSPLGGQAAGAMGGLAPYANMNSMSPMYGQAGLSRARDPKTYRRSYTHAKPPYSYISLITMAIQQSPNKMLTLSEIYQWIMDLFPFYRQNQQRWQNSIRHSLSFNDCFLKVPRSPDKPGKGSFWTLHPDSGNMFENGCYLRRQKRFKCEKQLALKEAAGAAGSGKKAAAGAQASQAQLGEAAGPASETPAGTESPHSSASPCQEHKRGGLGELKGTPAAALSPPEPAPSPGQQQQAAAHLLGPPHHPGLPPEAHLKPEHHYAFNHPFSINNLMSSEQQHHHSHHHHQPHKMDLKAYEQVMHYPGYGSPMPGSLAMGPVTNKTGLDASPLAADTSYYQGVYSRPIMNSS

Regarding `O=C(O)C(F)(F)C(F)(F)C(=O)O`, the compound was called inactive in assay [1], in assay [2], in [3], in [4], in [5] and in [6]. Besides, the outcome in [7], in assay [8], in [9], in [10], in [11] and in assay [12] was inactive. For the same compound, the compound was called inactive in assay [13], in assay [14], in [15], in assay [16], in [17] and in [18]. The call in assay [19] and in [20] was inactive.
For `C=CC(=O)OCC(CC)(COC(=O)C=C)COC(=O)C=C`, the compound was called inactive in assay [1], in [2], in assay [7], in [8], in assay [9] and in assay [12]. Besides, the compound was classed as inactive in assay [14], in assay [15], in assay [16], in assay [17], in assay [18] and in assay [19]. The call in [20] was inactive. For the same compound, the AC50 is 12.1 µM (active) in assay [3]; 16.8 µM (active) in [4]; 35.9 µM (active) in assay [5]; 113 µM (active) in assay [6]; 100 µM (active) in assay [10]; 22 µM (active) in assay [11]. In assay [13], the concentration at half-maximal activity (AC50) was 26.6 µM (active).
Turning to `N#C/C=C/c1ccccc1`, the call in [1], in [2], in assay [3], in assay [4], in assay [5] and in assay [6] was inactive. Further, the call in assay [7], in assay [8], in assay [9], in assay [10], in assay [11] and in assay [12] was inactive. The compound was called inactive in assay [13], in assay [14], in assay [15], in [16], in assay [17] and in [18]. Moreover, the outcome in assay [19] and in assay [20] was inactive.
On to `CCOP(=S)(S)OCC`, for which the result in assay [1], in assay [2], in assay [3], in [4], in [5] and in [6] was inactive. Moreover, the compound was classed as inactive in assay [7], in assay [8], in assay [9], in [10], in assay [11] and in assay [12]. For the same compound, the outcome in assay [13], in assay [14], in [15], in assay [16], in assay [17] and in [18] was inactive. Further, the outcome in assay [19] and in assay [20] was inactive.

The values are drawn from PubChem BioAssay (EPA / NIEHS).
